Measurements published in PubChem BioAssay AID1159580 (chemical genetic matrix, 2015).
“And” between values parts separate entries of the source, which are not always exact repeats. Identical values can stand only once. Hit rate of the full screen: of about 5,500 compounds, about 2,000 (36%) were called active. Not shown: some 18% with an inconclusive outcome. Cut-off read from the data, not from the text of the source: active = normalized growth mostly below about 0.91 (no sharp cut-off); inconclusive = no clear call, values can overlap the other calls; inactive = mostly above about 0.92. This is one part of the list.

Test: chemical genetic growth profiling, strain panel (AID 1159580);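 note: tested at 20 µM; growth read once vehicle control cultures reached saturation at 30 °C; 1 = growth at the plate median or of vehicle wells; lower values mean less growth of the strain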
Conditions: S. cerevisiae deletion strains, growth OD

Measured: normalized growth

CO[C@@]1(NC(=O)Cc2cccs2)C(=O)N2C(C(=O)O)=C(COC(N)=O)CS[C@@H]21
inactive: locus YAL013W, strain DEP1, stronger effect = lower value 1 | locus YAL021C, strain ccr4, stronger effect = lower value 0.939 | locus YAL026C, strain drs2, stronger effect = lower value 0.969 | locus YAL030W, strain snc1, stronger effect = lower value 0.982 | locus YBL061C, strain skt5, stronger effect = lower value 0.97 | locus YBR009C, strain hhf1, stronger effect = lower value 1.02 | locus YBR021W, strain FUR4, stronger effect = lower value 1.01 | locus YBR023C, strain chs3, stronger effect = lower value 0.971 | locus YBR171W, strain sec66, stronger effect = lower value 0.968 | locus YBR229C, strain ROT2, stronger effect = lower value 1.01 | locus YBR231C, strain swc5, stronger effect = lower value 1.03 | locus YBR279W, strain paf1, stronger effect = lower value 0.972 | locus YCL011C, strain gbp2, stronger effect = lower value 0.976 | locus YCL016C, strain dcc1, stronger effect = lower value 0.955 | locus YCL029C, strain bik1, stronger effect = lower value 0.995 | locus YCL069W, strain vba3, stronger effect = lower value 0.989 | locus YCR088W, strain abp1, stronger effect = lower value 0.975 | locus YDL005C, strain med2, stronger effect = lower value 0.981 | locus YDL035C, strain GPR1, stronger effect = lower value 1.01 | locus YDL040C, strain nat1, stronger effect = lower value 0.981 | locus YDL074C, strain BRE1, stronger effect = lower value 1.02 | locus YDL101C, strain DUN1, stronger effect = lower value 1.01 | locus YDL134C, strain PPH21, stronger effect = lower value 1 | locus YDL185W, strain tfp1, stronger effect = lower value 0.994 | locus YDL192W, strain arf1, stronger effect = lower value 1 | locus YDR001C, strain nth1, stronger effect = lower value 0.971 | locus YDR069C, strain doa4, stronger effect = lower value 0.963 | locus YDR101C, strain arx1, stronger effect = lower value 0.984 | locus YDR137W, strain rgp1, stronger effect = lower value 0.94 | locus YDR150W, strain NUM1, stronger effect = lower value 1.01 | locus YDR159W, strain sac3, stronger effect = lower value 0.943 | locus YDR162C, strain NBP2, stronger effect = lower value 1 | locus YDR195W, strain ref2 0.98 | locus YDR297W, strain sur2, stronger effect = lower value 0.998 | locus YDR318W, strain mcm21, stronger effect = lower value 0.992 | locus YDR334W, strain swr1, stronger effect = lower value 0.97 | locus YDR335W, strain msn5, stronger effect = lower value 0.955 | locus YDR388W, stronger effect = lower value 0.99 | locus YDR392W, strain spt3, stronger effect = lower value 0.838 | locus YDR502C, strain sam2, stronger effect = lower value 0.991 | locus YEL003W, strain gim4, stronger effect = lower value 0.983 | locus YEL037C, strain rad23, stronger effect = lower value 0.97 | locus YEL061C, strain CIN8 (second series), stronger effect = lower value 0.976 | locus YEL061C, strain CIN8, stronger effect = lower value 1.01 | locus YER015W, strain faa2, stronger effect = lower value 0.99 | locus YER016W, strain bim1, stronger effect = lower value 0.949 | locus YER110C, stronger effect = lower value 0.997 | locus YER111C, strain swi4, stronger effect = lower value 0.96 | locus YER155C, strain BEM2 (second series), stronger effect = lower value 0.977 | locus YER155C, strain BEM2, stronger effect = lower value 1 | locus YER167W, strain BCK2, stronger effect = lower value 1 | locus YFR010W, strain ubp6, stronger effect = lower value 1.01 | locus YGL078C, strain dbp3, stronger effect = lower value 0.986 | locus YGL086W, strain mad1, stronger effect = lower value 0.987 | locus YGL167C, strain pmr1, stronger effect = lower value 0.978 | locus YGL173C, strain kem1, stronger effect = lower value 0.987 | locus YGL227W, strain vid30, stronger effect = lower value 0.98 | locus YGL240W, strain doc1, stronger effect = lower value 1 | locus YGL248W, strain PDE1, stronger effect = lower value 1.01 | locus YGL253W, strain hxk2, stronger effect = lower value 0.978 | locus YGR078C, strain PAC10, stronger effect = lower value 1.01 | locus YGR135W, strain pre9, stronger effect = lower value 0.989 | locus YGR252W, strain gcn5, stronger effect = lower value 0.982 | locus YHR013C, strain ard1, stronger effect = lower value 0.935 | locus YHR027C, strain rpn1, stronger effect = lower value 1.01 | locus YHR030C, strain SLT2, stronger effect = lower value 1.01 and 1.08 | locus YHR079C, strain IRE1 (second series), stronger effect = lower value 0.995 | locus YHR079C, strain IRE1, stronger effect = lower value 1.08 | locus YHR094C, strain hxt1, stronger effect = lower value 0.984 | locus YHR129C, strain ARP1, stronger effect = lower value 1 | locus YHR142W, strain chs7, stronger effect = lower value 0.936 | locus YHR200W, strain rpn10, stronger effect = lower value 0.994 | locus YIL066C, strain RNR3, stronger effect = lower value 1.01 | locus YIL073C, strain SPO22, stronger effect = lower value 1.01 | locus YIL125W, strain kgd1, stronger effect = lower value 0.995 | locus YIR030C, strain dcg1, stronger effect = lower value 0.996 | locus YJL092W, strain hpr5, stronger effect = lower value 0.989 | locus YJL095W, strain BCK1 (second series), stronger effect = lower value 0.967 | locus YJL095W, strain BCK1, stronger effect = lower value 1.01 and 1.06 | locus YJL115W, strain asf1, stronger effect = lower value 0.969 | locus YJL129C, strain trk1, stronger effect = lower value 0.914 | locus YJL134W, strain LCB3, stronger effect = lower value 1.01 | locus YJL154C, strain vps35, stronger effect = lower value 0.973 | locus YJL164C, strain tpk1, stronger effect = lower value 0.98 | locus YJL166W, strain qcr8, stronger effect = lower value 0.987 | locus YJL168C, strain set2, stronger effect = lower value 0.992 | locus YJL187C, strain SWE1 (second series), stronger effect = lower value 1.01 | locus YJR043C, strain POL32, stronger effect = lower value 0.986
